For 27 sequences, TF binding intensity results are on record in the supplement of paper PMC10681739.

The target in the assay is T1, ETS1 (UniProt P14921).
T1 sequence: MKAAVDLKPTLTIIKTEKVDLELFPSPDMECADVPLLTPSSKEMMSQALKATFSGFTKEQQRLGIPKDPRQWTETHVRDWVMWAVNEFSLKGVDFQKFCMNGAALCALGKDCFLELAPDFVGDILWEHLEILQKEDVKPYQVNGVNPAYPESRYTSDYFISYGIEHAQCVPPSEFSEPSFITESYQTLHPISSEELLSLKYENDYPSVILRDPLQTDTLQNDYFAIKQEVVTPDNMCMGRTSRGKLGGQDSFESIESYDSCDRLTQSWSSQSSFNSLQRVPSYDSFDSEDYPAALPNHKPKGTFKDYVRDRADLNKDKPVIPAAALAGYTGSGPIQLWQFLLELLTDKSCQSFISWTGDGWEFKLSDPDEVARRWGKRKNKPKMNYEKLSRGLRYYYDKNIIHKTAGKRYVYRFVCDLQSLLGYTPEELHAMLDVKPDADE
Nature of the assay: TF binding intensity (PBM fluorescence), negative control probe (arbitrary fluorescence units); higher = stronger binding. How it is done:
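gcPBM negative-control 36-bp genomic probes lacking TF binding sites. Each was incubated with recombinant human ETS1 or RUNX1 alone and detected by antibody fluorescence. Values are medians over replicate spots (4 spots for the ETS1-RUNX1 arrays, 3 for the ETS1-ETS1 array). The probes sit in constant array flanks that are not printed.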
“CATATAACTGGTAGAACATCAGGTGTGGGTGGATCA (protein concentration 10 nM)” returned a TF binding intensity of 111. As for “GATATGAGATCAGAATGAGGCTGCATGAGAACAAGT (protein concentration 10 nM)”, the TF binding intensity came out at 112. Sequence “AGTCTAGTTTTGCTCTTTAAAATCACCATCTGTATC (protein concentration 10 nM)” gave a TF binding intensity of 138. For “CTGGGCCATTAACCTCAGCAGAAAAATGCTTTTTGC (protein concentration 10 nM)”, the TF binding intensity stood at 97.6. With “AGTTATTCTAGCTCAAACCAAGTTATTTTTCACTTT (protein concentration 10 nM)” the figure was 108.

In turn, “GGCTGAGGTGTCTGTGTTGGCAGCAGGAGCCTCTCT (protein concentration 10 nM)” had a TF binding intensity of 128. For “GTTGGGCCCCCTGGGCCTTGTTCTCGGGATCCAGGG (protein concentration 10 nM)” the value was 111; for “TTTCTGTTTTGTTTTATTTTGTTTGTTTTTATTCTG (protein concentration 10 nM)”, 128. “CCGGGACCCCGCCCCCGATCCCCGCCTACCGGGGCC (protein concentration 10 nM)” yielded a TF binding intensity of 209. With “CCACGCTTTGCCAGCACTTTCCCCTGCCTCGTCTGT (protein concentration 10 nM)” the figure was 119; with “TAATCCCAGCACTTTGGGAATCCAAGGCAGTCAAAT (protein concentration 10 nM)”, 94.8; with “AGCAGAGTGTGATGAATGGATTCATATACGGTCTGA (protein concentration 10 nM)”, 103. With “GAGCATCACAAGGTCAGAGGAGGGGGCGGCCAGGGT (protein concentration 10 nM)”, the TF binding intensity was determined as 240. “CCTATTAAATTCAGATTTGCAGTTTGTTTTTTATCA (protein concentration 10 nM)”: the TF binding intensity worked out at 117.

In the case of “TTGAAATGCATTCTCTGTGGGCATATGAAGTAGATT (protein concentration 1 nM)”, the TF binding intensity is 410. With “AAAACTAAAAGTAGAACCACCATATGATCCAGTAAT (protein concentration 1 nM)” the figure was 504; with “GTTTTGCAACTCTTATTCCAAGTGGACACCCAGAAA (protein concentration 10 nM)”, 140.

As to “TAGAAACCGTGTTTTAAATTTAACACTGGTAAGATG (protein concentration 10 nM)”, the TF binding intensity is 113. “CCGACACTCCATGAGTTAGTTCAGTCCTCTGACACC (protein concentration 10 nM)”: the TF binding intensity worked out at 150. “CCAGCAGCAGTTGTGAATTGGGTAATTTAATGAAAA (protein concentration 10 nM)” displayed a TF binding intensity of 116. In turn, “TTTTTTTTTTTGGTCTGTGGTTTTGGAGTTTTTGTT (protein concentration 1 nM)” gave a TF binding intensity of 716. With “TTAACCTCTAGAAAAAGTAAATATTCAGCAATAGGA (protein concentration 10 nM)” the figure was 103. “CAAGATCTCTAACCACACTCGTCTGTGGCACTTCTT (protein concentration 10 nM)” showed a TF binding intensity of 118.

Turning to “CTTGGTGTGTCTGAAGAAAGATCAGAAGGCTGGCAT (protein concentration 10 nM)”, the TF binding intensity came to 123. For “GTCTTGTTACTGGAGTGTGATAGCACCTAATAATAT (protein concentration 10 nM)” the value was 150. Sequence “ACGTGTGGGGACCCAAGCTATCCCTAAGAAAGCACT (protein concentration 10 nM)” gave a TF binding intensity of 115.

Sequence “TCAGCAGCTCGTGCTGCTTGAAGTGCTGGGGGCGAG (protein concentration 10 nM)” showed a TF binding intensity of 153.
